Results filed as inconclusive are left out. Active and inactive are the calls of the source. Calls follow the shape of the dose curve; as a rule, active = well fitted inhibition curve with a large enough effect; inconclusive = small, poorly fitted or top-dose-only effect; inactive = flat fitted curve, though single readings scatter.
Legend:
Test in all cases: qHTS profiling for inhibitors of Plasmodium falciparum proliferation (AID 504749); also: nearly all actives have a fitted effect of over 60% in size
Settings in all cases: P. falciparum in erythrocytes, SYBR Green DNA, 72 h; series mostly up to 28.7 µM
3D7 = test system: 3D7
In short: (§1)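 Fluorescence of SYBR Green-bound parasite DNA, read at 485/535 nm, served as the growth measure. Infected erythrocytes were cultured with compound 72 h; artemisinin (0.29 uM) and DMSO wells defined the normalization range.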

7G8 = test system: 7G8
In short: as §1

AA1029 = test system: AA1029
In short: as §1

ATS95 = test system: ATS95
In short: as §1

CP185 = test system: CP185
In short: as §1

CP191 = test system: CP191
In short: as §1

CP237 = test system: CP237
In short: as §1

CP238 = test system: CP238
In short: as §1

CP265 = test system: CP265
In short: as §1

CP286 = test system: CP286
In short: as §1

DFO2036 = test system: DFO2036
In short: as §1

Dd2 = test system: Dd2
In short: as §1

ECU = test system: ECU
In short: as §1

FAB9 = test system: FAB9
In short: as §1

HB3 = test system: HB3
In short: as §1

P94_40 = test system: P94_40
In short: as §1

PAD = test system: PAD
In short: as §1

PC15 = test system: PC15
In short: as §1

TAB109 = test system: TAB109
In short: as §1

TAB165 = test system: TAB165
In short: as §1

Measured: Potency

CC(=O)OC1CC2CCC1(C)C2(C)C (stereo not given)
inactive: all assays above
